# Test results taken from PubChem BioAssay (NCI).
# Compounds without any hit were thinned out: in the full panel of roughly 83,000, 20% have a hit.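 Results are percent growth after 48 hours of single-concentration exposure. 100 means growth as in untreated cells, lower positive values show inhibition; negative values down to -100 show cell death.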 Values without a mark were called inactive. The source made the active and inactive calls. How the source made its calls: active means growth percent below 10; inactive means the rest.
# Experiments:
# Test in all cases: NCI-60 one-dose screen, 48 h (100 = growth as untreated, 0 = no growth, -100 = all killed)
# Details in all cases: 10 µM unless noted
# SK-MEL-2 melanoma = test system: SK-MEL-2 melanoma
# EKVX NSCLC = test system: EKVX NSCLC
# SN12C renal = test system: SN12C renal
# UO-31 renal = test system: UO-31 renal
# TK-10 renal = test system: TK-10 renal
# ACHN renal = test system: ACHN renal
# CAKI-1 renal = test system: CAKI-1 renal
# A498 renal = test system: A498 renal
# CCRF-CEM leukemia = test system: CCRF-CEM leukemia
# MOLT-4 leukemia = test system: MOLT-4 leukemia
# SR leukemia = test system: SR leukemia
# RPMI-8226 leukemia = test system: RPMI-8226 leukemia
# OVCAR-8 ovarian = test system: OVCAR-8 ovarian
# OVCAR-5 ovarian = test system: OVCAR-5 ovarian
# OVCAR-4 ovarian = test system: OVCAR-4 ovarian
# SK-OV-3 ovarian = test system: SK-OV-3 ovarian
# IGROV1 ovarian = test system: IGROV1 ovarian
# OVCAR-3 ovarian = test system: OVCAR-3 ovarian
# HS 578T breast = test system: HS 578T breast
# NCI/ADR-RES ovarian = test system: NCI/ADR-RES ovarian
SMILES,growth (SK-MEL-2 melanoma),growth (EKVX NSCLC),growth (SN12C renal),growth (UO-31 renal),growth (TK-10 renal),growth (ACHN renal),growth (CAKI-1 renal),growth (A498 renal),growth (CCRF-CEM leukemia),growth (MOLT-4 leukemia),growth (SR leukemia),growth (RPMI-8226 leukemia),growth (OVCAR-8 ovarian),growth (OVCAR-5 ovarian),growth (OVCAR-4 ovarian),growth (SK-OV-3 ovarian),growth (IGROV1 ovarian),growth (OVCAR-3 ovarian),growth (HS 578T breast),growth (NCI/ADR-RES ovarian)
CCc1n(Cc2ccc3ccccc3c2)cc[n+]1Cc1ccc2ccccc2c1,-55.2% (active),11.9%,6.37% (active),80.6%,-10.3% (active),72.3%,84.5%,21.8%,11.4%,10.6%,-28% (active),-23.1% (active),-4.85% (active),8.92% (active),2.44% (active),9.89% (active),-21.7% (active),-16.3% (active),4.38% (active),92.5%
C#Cc1cccc(Nc2ncnc3ccc(-c4cncc(NS(C)(=O)=O)c4)cc23)c1,-39.7% (active),4.65% (active),24.2%,38.4%,-3.64% (active),33.2%,54.9%,-10.7% (active),14%,-28.3% (active),7.86% (active),26.3%,37.1%,21.9%,52.1%,0.85% (active),-12.4% (active),7.33% (active),6.13% (active),78.3%
C[C@]12CC[C@@H]3c4ccc(O)c([N+](=O)[O-])c4CC[C@H]3[C@@H]1CCC2=O,107%,58.5%,101%,81.5%,89%,94.1%,72.7%,141%,110%,80.4%,115%,90.5%,112%,92%,81.1%,123%,80.6%,104%,78%,94.9%
CN(C)CCCC1(c2ccc(F)cc2)OCc2cc(-c3cncc4ccccc34)ccc21 (stereo not given),58.7%,76.2%,43.1%,29.9%,83.1%,36.9%,28.2%,34.1%,26.9%,14.6%,-3.26% (active),35.3%,62.7%,70.5%,43.9%,59.6%,22.1%,47%,27.5%,67%
Cc1ccc(/C=C2\CN(C(=O)OC(C)(C)C)C/C(=C\c3ccc(C)cc3)C2=O)cc1,83.8%,84.3%,60.7%,66.9%,87%,20.3%,61%,67.6%,3.02% (active),34.7%,-13.1% (active),-25.8% (active),25%,112%,65.4%,104%,69.3%,7.18% (active),59.6%,76.3%
O=C(O)[C@@H]1c2ccccc2-c2ccccc2[C@H]1C(=O)O,123%,100%,99.6%,66.3%,105%,98.7%,96.5%,96.6%,87.1%,107%,116%,100%,78.4%,83.2%,98%,103%,80.7%,104%,94.3%,95.4%
CC(C)n1cnc2c(=S)nc[nH]c21,114%,98%,108%,92%,109%,93.7%,73.1%,127%,90.9%,56.6%,74.8%,72.9%,109%,121%,124%,-99.9% (active),114%,105%,108%,133%
Cc1nc(-c2ccccc2)cc2c(O)c(C(=O)NN)[nH]c(=O)c12,93.3%,111%,90.9%,97.4%,161%,109%,114%,100%,95.1%,102%,106%,103%,106%,110%,112%,103%,7.89% (active),105%,109%,118%
COC(=O)c1cc(-c2ccccc2)[nH]c1N/N=C/c1c(Cl)cccc1Cl,-4.44% (active),-1.92% (active),35.2%,42.3%,26.4%,44%,5.94% (active),-45.8% (active),-8.44% (active),-9.43% (active),-9.18% (active),-12.7% (active),15.4%,21.9%,64.5%,24.4%,-44.5% (active),-76.7% (active),-30.4% (active),-16.2% (active)
CCN(c1ccc(Cl)cc1)c1nc(-c2ccc([N+](=O)[O-])cc2)cs1,101%,79.5%,98.5%,71.9%,115%,95.9%,79.6%,63.8%,101%,96.9%,83.4%,91.5%,103%,103%,92.7%,95.7%,73%,102%,87%,101%
C=C(C)[C@@H]1CC[C@]2(C(=O)NCCNCCN)CC[C@]3(C)[C@H](CC[C@@H]4[C@@]5(C)C/C(=C/c6ccncc6)C(=O)C(C)(C)[C@@H]5CC[C@]43C)[C@@H]12,108%,92.2%,96.5%,83.5%,118%,100%,85.6%,95.7%,97.1%,82.9%,95.4%,90.5%,101%,103%,89.9%,109%,87.6%,97.9%,86.7%,101%
CC(C)OC(=O)c1ccc2[nH]c(O)c(C(=Nc3ccc(N(C)C(=O)CN4CCN(C)CC4)cc3)c3ccccc3)c2c1,-73.6% (active),-3.97% (active),8.95% (active),-96.3% (active),-90.5% (active),2.21% (active),-93.4% (active),-48.3% (active),6.41% (active),-17.9% (active),-20.3% (active),-28.9% (active),-37.4% (active),-36.2% (active),-72.3% (active),-81.6% (active),-39.2% (active),-75.7% (active),-7.07% (active),38.4%
Cc1ccc(-c2csc(NC(=O)CN3CCN(c4cc5c(cc4F)c(=O)c(C(=O)O)cn5C4CC4)CC3)n2)cc1,-13.5% (active),16.5%,16.4%,12.1%,15.9%,4.32% (active),20.8%,7.69% (active),8.52% (active),4.51% (active),-0.152% (active),6.21% (active),10.6%,21.1%,20.8%,-7.14% (active),25.4%,14.8%,47.8%,4.91% (active)
c1ccc(C2=NN[C@H](c3cn(-c4ccccc4)nc3-c3ccccc3)C2)cc1,54.8%,41.4%,46.6%,9.32% (active),17.9%,-4.87% (active),4.95% (active),54.5%,89.3%,80.5%,90.9%,86.7%,35.6%,83.6%,14.8%,-1.38% (active),62.1%,2.11% (active),-7.83% (active),48.9%
COc1ccc(-c2nc3c(c(-c4ccccc4)nn3-c3ccccc3)c(-c3ccc(N4CCN(C)CC4)cc3)c2C#N)cc1,106%,104%,93.7%,76.2%,99%,95.3%,90%,99.6%,85.3%,69.4%,63.3%,87.4%,93.7%,104%,107%,109%,93.8%,103%,100%,93%
C=C1C(=O)O[C@H]2[C@H]1CC/C(COC(=O)CCSCCC(=O)OC/C1=C/CC[C@@]3(C)O[C@H]3[C@H]3OC(=O)C(=C)[C@@H]3CC1)=C\CC[C@@]1(C)O[C@@H]21,23.8%,12%,0.113% (active),-49.4% (active),-3.89% (active),-12% (active),4.51% (active),69.8%,-24.8% (active),-25.7% (active),-15.8% (active),-27% (active),9.02% (active),-6.34% (active),41.7%,93.6%,-17.3% (active),-68.8% (active),19.4%,53.4%
